PubChem BioAssay (EPA / NIEHS)
Where “and” joins values, the source holds several entries; their conditions need not be identical. Identical values can stand only once. Inconclusive results are not listed. Where a structure was tested more than once in an assay, its records may differ in their call. Calls of active or inactive are those of the source. The calls were made as follows, unless noted: active = hit-call score of the fitted dose curve at least 0.9, where 1 is the maximum; inactive = score below 0.9.

Legend:
[1] = biological target: Nuclear respiratory factor 1 (Homo sapiens) (UniProt Q16656); experiment: ATG_NRF1_CIS: Attagene CIS-FACTORIAL HepG2 Assay for human Nuclear Respiratory Factor 1 (NRF1) Orphan Gene (AID 2282987); details: HepG2 NRF1 cis-element reporter, Attagene multiplex; actives raise or lower the signal
How it was run: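 HepG2 cells transiently transfected with multiple cis-regulated reporter units, exposed 24 h. Reporter mRNAs measured by RT-PCR, fluorescent labelling, HpaI digestion and capillary electrophoresis; bidirectional fitting against DMSO.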

[2] = ATG_NFI_CIS: Attagene CIS-FACTORIAL HepG2 Assay for human Nuclear Factor I (NFI) (AID 2282989); details: HepG2 cis-regulatory reporter, NFI response element transcription; actives raise or lower the signal
How it was run: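 Read-out: reporter mRNA via RT-PCR plus capillary electrophoresis with fluorescence detection. Transiently transfected HepG2 (endogenous TF activity on cis promoters), 24 h compound exposure; gain or loss of signal fitted against DMSO.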

[3] = biological target: Myc proto-oncogene protein (Homo sapiens) (UniProt P01106); experiment: ATG_Myc_CIS: Attagene CIS-FACTORIAL HepG2 Assay for human Myelocytomatosis (Myc) Proto-Oncogene Transcription Factor (AID 2282990); details: HepG2, Attagene cis-reporter transcription factor activity; actives raise or lower the signal
How it was run: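 Cells of the HepG2 human liver line bear multiple cis-driven reporter transcription units. Reporter mRNA after 24 h exposure is reverse-transcribed, amplified, labelled and resolved by capillary electrophoresis, with gain- or loss-of-signal fitting relative to DMSO.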

[4] = ATG_NF_kB_CIS: Attagene CIS-FACTORIAL HepG2 Assay for human Nuclear Factor Kappa B (NF-kB) (AID 2282991); details: HepG2 Attagene cis-factorial NF-kB reporter mRNA; actives raise or lower the signal
How it was run: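 HepG2 cells transfected with cis-promoter-driven reporter units, so endogenous transcription factor activity is measured. Reporter mRNA quantified 24 h after dosing by RT-PCR and capillary electrophoresis, with bidirectional fitting against DMSO.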

[5] = ATG_NRF2_ARE_CIS: Attagene CIS-FACTORIAL HepG2 Assay for human Nuclear Factor Erythroid 2 Related Factor 2 (NFR2) response to Antioxidant Response Elements (ARE) (AID 2282992); details: HepG2 Attagene ARE/NRF2 reporter, transcription factor activity; actives raise or lower the signal;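 as to AC50: reporter mRNA level measured by RT-PCR and capillary electrophoresis fluorescence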
How it was run: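 Readout: reporter mRNA quantified by RT-PCR plus FAM-labelled primer extension, HpaI digestion and capillary electrophoresis, 24 h after dosing transfected HepG2 cells. Gain or loss of signal is fitted bidirectionally against DMSO baseline.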

[6] = ATG_Oct_MLP_CIS: Attagene CIS-FACTORIAL HepG2 Assay for human Octamer-Binding Transcription Factor (Oct) (AID 2282993); details: HepG2 Attagene cis-factorial Oct reporter, mRNA; actives raise or lower the signal
How it was run: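 Read-out: reporter mRNA via RT-PCR plus capillary electrophoresis of 6-FAM-labelled fragments. Transiently transfected HepG2, 24 h exposure, endogenous TF activity on cis elements. Gain or loss of signal fitted relative to DMSO.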

[7] = biological target: Cellular tumor antigen p53 (Homo sapiens) (UniProt P04637); experiment: ATG_p53_CIS: Attagene CIS-FACTORIAL HepG2 Assay for human p53 Transcription Factor (AID 2282994); details: HepG2 p53 cis-element reporter, Attagene mRNA; actives raise or lower the signal
How it was run: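 Read-out: reporter mRNA by RT-PCR plus capillary electrophoresis with fluorescence detection. Human HepG2 liver cells carried transfected multi-reporter cis-element constructs, dosed 24 h. Gain or loss of signal fitted bidirectionally against DMSO control.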

[8] = BSK_3C_TissueFactor: BioMAP Diversity Plus: 3C Assay for Tissue Factor Biomarker Activity (AID 2282997); details: BioMAP 3C HUVEC, tissue factor biomarker readout; actives raise or lower the signal
How it was run: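 In this endothelial system, HUVEC are treated for 24 h and Tissue Factor is assessed by ELISA, normalised to DMSO.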

[9] = BSK_3C_uPAR: BioMAP Diversity Plus: 3C Assay for Urokinase-type plasminogen activator receptor (uPAR) Biomarker Activity (AID 2282998); details: BioMAP 3C HUVEC, uPAR biomarker ELISA; actives raise or lower the signal
How it was run: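 HUVEC primary cells; 24 h post-dose; uPAR by ELISA; gain or loss of signal fitted bidirectionally vs DMSO baseline.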

[10] = BSK_4H_Eotaxin3: BioMAP Diversity Plus: 4H Assay for Eotaxin 3 Biomarker Activity (AID 2283000); details: primary human endothelial cells (HUVEC); actives raise or lower the signal
How it was run: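 ELISA quantitation of CCL26 (Eotaxin-3) protein from chemically dosed human vascular endothelial cells at 24 h; increases and decreases both scored relative to DMSO-treated baseline.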

[11] = biological target: human Peroxisome Proliferator-activated Receptor alpha (PPARa), PPARA (gene 5465) (UniProt Q07869); experiment: ATG_PPARa_TRANS: Attagene TRANS-FACTORIAL HepG2 Assay for human Peroxisome Proliferator-activated Receptor alpha (PPARa) (AID 2283001; active = hit-call score of the fitted dose curve at least 0.9, where 1 is the maximum)
How it was run: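 Transfected HepG2 cells treated with test chemical for 24 h. RNA isolated, reverse-transcribed with oligo(dT), PCR-amplified, FAM-labelled and HpaI-digested. Fragments sized by capillary electrophoresis; gain-of-signal fit relative to DMSO.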

[12] = read-out: Intercellular Adhesion Molecule 1 (ICAM1), ICAM1 (gene 3383); experiment: BSK_3C_ICAM1: BioMAP Diversity Plus: 3C Assay for Intercellular Adhesion Molecule 1 (ICAM1) Biomarker Activity (AID 2283003); details: primary human endothelial cells (HUVEC); actives raise or lower the signal
How it was run: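 ELISA read-out of ICAM-1; HUVEC (primary human), 3C system, 24 h post-dosing; bidirectional fit vs DMSO baseline.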

[13] = BSK_3C_Proliferation: Cell Proliferation Assessment in the BioMAP Diversity Plus: 3C Assay (AID 2283006); details: primary human endothelial cells (HUVEC);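 as to AC50: potency may reflect either rise or fall in cell number versus DMSO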
How it was run: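 HUVEC, sub-confluent; 48 h chemical exposure; 10% TCA fix, 0.1% SRB stain, A560 total protein. Gain or loss of signal fitted both directions vs DMSO control.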

[14] = biological target: Peroxisome proliferator-activated receptor gamma (Homo sapiens) (UniProt P37231); experiment: ATG_PPARg_TRANS: Attagene TRANS-FACTORIAL HepG2 Assay for human Peroxisome Proliferator-activated Receptor-gamma (PPARg) (AID 2283007; active = hit-call score of the fitted dose curve at least 0.9, where 1 is the maximum)
How it was run: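 HepG2 cells are transiently transfected with GAL4-UAS reporter units driven by chimeric NR-Gal4 fusions and dosed for 24 h. Reporter mRNA is quantified by RT-PCR, 6-FAM labelling, HpaI digestion and capillary electrophoresis. Induction is scored against DMSO.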

[15] = biological target: Nuclear receptor subfamily 1 group I member 2 (Homo sapiens) (UniProt O75469); experiment: ATG_PXR_TRANS: Attagene TRANS-FACTORIAL HepG2 Assay for human Pregnane X Receptor (PXR) (AID 2283008; active = hit-call score of the fitted dose curve at least 0.9, where 1 is the maximum)
How it was run: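 Trans-factorial format: exogenous NR-Gal4 fusion activity, not endogenous factor, in transfected human HepG2 liver cells. After 24 h dosing, RNA isolated, reverse-transcribed, amplified and resolved by capillary electrophoresis; induction scored versus DMSO.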

[16] = biological target: human Peroxisome Proliferator-activated Receptor delta (PPARd), PPARD (gene 5467) (UniProt Q03181); experiment: ATG_PPARd_TRANS: Attagene TRANS-FACTORIAL HepG2 Assay for human Peroxisome Proliferator-activated Receptor delta (PPARd) (AID 2283002; active = hit-call score of the fitted dose curve at least 0.9, where 1 is the maximum)
How it was run: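 Cell-based TRANS reporter: HepG2, transient MRTU transfection, 24 h exposure. Readout = reporter mRNA (RT-PCR/CE, 6-FAM). Gain-of-signal fit vs DMSO control.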

[17] = biological target: human RAR-related Orphan Receptor beta (RORb), RORB (gene 6096) (UniProt Q92753); experiment: ATG_RORb_TRANS: Attagene TRANS-FACTORIAL HepG2 Assay for human RAR-related Orphan Receptor beta (RORb) (AID 2283010; active = hit-call score of the fitted dose curve at least 0.9, where 1 is the maximum)
How it was run: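 HepG2, transient MRTU transfection (GAL4-UAS reporters, exogenous NR-Gal4 chimeras); 24 h compound exposure; total RNA → RT-PCR → 6-FAM primer extension → HpaI digest → CE fluorescence. Positive direction vs DMSO baseline.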

[18] = BSK_3C_VCAM1: BioMAP Diversity Plus: 3C Assay for Vascular cell adhesion molecule 1 (VCAM1) Biomarker Activity (AID 2282999); details: BioMAP 3C HUVEC, VCAM1 ELISA, cytokine-stimulated; actives raise or lower the signal
How it was run: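 Activity fitted in both directions relative to DMSO, with ELISA measurement of the surface marker on primary HUVEC (3C) at 24 h post-treatment; parallel SRB staining (0.1% SRB, TCA-fixed, 560 nm) flagged overt cytotoxicity.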

[19] = biological target: Retinoic acid receptor alpha (Homo sapiens) (UniProt P10276); experiment: ATG_RARa_TRANS: Attagene TRANS-FACTORIAL HepG2 Assay for human Retinoic Acid Receptor alpha (RARa) (AID 2283005; active = hit-call score of the fitted dose curve at least 0.9, where 1 is the maximum)
How it was run: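 Reporter transcripts, measured by RT-PCR with fluorescent labeling and capillary electrophoresis after 24 h dosing, reflect activity of an exogenous human RARa–GAL4 fusion in transiently transfected HepG2. Fitted for increase relative to DMSO.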

[20] = biological target: human Retinoic Acid Receptor beta (RARb), RARB (gene 5915) (UniProt P10826); experiment: ATG_RARb_TRANS: Attagene TRANS-FACTORIAL HepG2 Assay for human Retinoic Acid Receptor beta (AID 2283004; active = hit-call score of the fitted dose curve at least 0.9, where 1 is the maximum)
How it was run: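 Fluorescent capillary-electrophoresis detection of GAL4-UAS reporter mRNA defines the endpoint, with induction over DMSO-treated wells scored as activity. Transiently transfected human hepatoma HepG2 cells expressing exogenous NR–Gal4 proteins are exposed to test chemicals for 24 h.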

Measured: AC50

Nuclear respiratory factor 1 (Homo sapiens), sequence (Q16656 whole entry, looked up): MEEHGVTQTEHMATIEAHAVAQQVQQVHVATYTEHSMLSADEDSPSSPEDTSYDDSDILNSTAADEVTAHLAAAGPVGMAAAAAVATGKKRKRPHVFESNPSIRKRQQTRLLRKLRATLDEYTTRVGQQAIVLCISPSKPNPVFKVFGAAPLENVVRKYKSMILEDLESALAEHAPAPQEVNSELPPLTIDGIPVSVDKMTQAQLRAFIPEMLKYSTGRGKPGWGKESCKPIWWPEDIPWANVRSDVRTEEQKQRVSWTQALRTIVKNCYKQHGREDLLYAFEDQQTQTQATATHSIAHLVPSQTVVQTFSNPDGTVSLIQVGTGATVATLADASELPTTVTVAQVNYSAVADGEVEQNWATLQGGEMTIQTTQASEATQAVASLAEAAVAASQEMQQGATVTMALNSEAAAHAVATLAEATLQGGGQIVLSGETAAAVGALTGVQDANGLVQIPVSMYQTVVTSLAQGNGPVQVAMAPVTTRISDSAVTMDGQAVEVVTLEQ
human Retinoic Acid Receptor beta (RARb), RARB (gene 5915), sequence (P10826 whole entry, looked up, the tested form may be a part): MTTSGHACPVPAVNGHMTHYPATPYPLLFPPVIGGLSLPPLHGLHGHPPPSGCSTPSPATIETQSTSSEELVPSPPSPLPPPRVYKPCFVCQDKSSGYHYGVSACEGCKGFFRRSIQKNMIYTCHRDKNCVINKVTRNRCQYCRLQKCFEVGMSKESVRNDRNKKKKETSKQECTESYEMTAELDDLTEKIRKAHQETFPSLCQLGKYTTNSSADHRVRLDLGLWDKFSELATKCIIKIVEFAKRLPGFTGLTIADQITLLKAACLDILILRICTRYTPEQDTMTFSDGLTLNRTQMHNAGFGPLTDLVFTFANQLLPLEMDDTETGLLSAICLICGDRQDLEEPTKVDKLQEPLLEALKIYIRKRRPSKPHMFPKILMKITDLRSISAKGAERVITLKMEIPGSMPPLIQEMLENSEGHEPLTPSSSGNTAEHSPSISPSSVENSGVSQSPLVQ
Cellular tumor antigen p53 (Homo sapiens), sequence (P04637 whole entry, looked up): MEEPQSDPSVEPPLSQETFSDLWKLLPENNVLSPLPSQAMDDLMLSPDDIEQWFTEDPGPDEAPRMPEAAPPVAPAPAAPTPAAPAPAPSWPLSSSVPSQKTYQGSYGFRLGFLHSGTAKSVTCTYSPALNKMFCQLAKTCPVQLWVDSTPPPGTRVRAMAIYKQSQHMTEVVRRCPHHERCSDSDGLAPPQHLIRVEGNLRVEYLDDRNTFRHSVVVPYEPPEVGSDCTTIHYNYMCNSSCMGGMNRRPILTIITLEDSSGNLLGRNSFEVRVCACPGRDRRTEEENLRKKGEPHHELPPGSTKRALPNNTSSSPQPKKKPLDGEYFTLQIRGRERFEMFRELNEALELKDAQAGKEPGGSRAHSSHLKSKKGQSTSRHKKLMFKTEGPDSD
Myc proto-oncogene protein (Homo sapiens), sequence (P01106 whole entry, looked up): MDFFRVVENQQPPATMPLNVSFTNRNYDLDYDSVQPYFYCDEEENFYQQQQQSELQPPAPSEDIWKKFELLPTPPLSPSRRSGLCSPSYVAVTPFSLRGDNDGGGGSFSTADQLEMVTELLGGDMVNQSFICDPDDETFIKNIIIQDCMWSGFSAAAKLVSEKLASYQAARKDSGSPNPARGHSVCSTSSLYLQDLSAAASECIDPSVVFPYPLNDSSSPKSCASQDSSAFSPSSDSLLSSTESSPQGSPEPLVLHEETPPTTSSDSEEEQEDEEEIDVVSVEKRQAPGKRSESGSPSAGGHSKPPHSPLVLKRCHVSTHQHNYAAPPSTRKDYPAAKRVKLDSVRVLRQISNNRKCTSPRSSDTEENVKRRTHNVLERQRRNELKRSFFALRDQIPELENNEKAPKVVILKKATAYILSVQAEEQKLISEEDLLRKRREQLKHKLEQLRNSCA
Peroxisome proliferator-activated receptor gamma (Homo sapiens), sequence (P37231 whole entry, looked up, the tested form may be a part): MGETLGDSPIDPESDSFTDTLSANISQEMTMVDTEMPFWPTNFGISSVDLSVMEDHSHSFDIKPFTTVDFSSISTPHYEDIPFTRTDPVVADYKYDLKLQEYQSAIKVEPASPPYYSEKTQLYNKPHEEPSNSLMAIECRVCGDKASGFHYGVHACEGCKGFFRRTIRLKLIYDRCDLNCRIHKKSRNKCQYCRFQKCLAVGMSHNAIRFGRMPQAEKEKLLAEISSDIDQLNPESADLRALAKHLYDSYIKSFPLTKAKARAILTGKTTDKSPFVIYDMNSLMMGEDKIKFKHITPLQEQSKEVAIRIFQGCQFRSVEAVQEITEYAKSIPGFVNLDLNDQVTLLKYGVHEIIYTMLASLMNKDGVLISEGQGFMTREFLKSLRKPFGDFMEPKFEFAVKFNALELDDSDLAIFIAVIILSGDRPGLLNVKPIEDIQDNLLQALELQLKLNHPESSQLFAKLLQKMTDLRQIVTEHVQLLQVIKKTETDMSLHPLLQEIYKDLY
Nuclear receptor subfamily 1 group I member 2 (Homo sapiens), sequence (O75469 whole entry, looked up, the tested form may be a part): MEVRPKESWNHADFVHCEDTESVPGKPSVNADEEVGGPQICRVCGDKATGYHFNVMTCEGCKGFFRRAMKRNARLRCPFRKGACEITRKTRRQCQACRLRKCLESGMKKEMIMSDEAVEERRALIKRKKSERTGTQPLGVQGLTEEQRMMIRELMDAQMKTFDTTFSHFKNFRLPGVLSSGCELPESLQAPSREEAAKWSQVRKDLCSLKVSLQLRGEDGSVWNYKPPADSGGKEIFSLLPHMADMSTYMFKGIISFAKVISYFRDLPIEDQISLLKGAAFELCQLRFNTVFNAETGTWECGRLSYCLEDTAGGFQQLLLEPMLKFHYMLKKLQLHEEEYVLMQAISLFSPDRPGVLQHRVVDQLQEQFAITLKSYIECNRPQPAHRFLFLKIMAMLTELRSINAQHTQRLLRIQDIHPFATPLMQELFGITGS
human Peroxisome Proliferator-activated Receptor alpha (PPARa), PPARA (gene 5465), sequence (Q07869 whole entry, looked up, the tested form may be a part): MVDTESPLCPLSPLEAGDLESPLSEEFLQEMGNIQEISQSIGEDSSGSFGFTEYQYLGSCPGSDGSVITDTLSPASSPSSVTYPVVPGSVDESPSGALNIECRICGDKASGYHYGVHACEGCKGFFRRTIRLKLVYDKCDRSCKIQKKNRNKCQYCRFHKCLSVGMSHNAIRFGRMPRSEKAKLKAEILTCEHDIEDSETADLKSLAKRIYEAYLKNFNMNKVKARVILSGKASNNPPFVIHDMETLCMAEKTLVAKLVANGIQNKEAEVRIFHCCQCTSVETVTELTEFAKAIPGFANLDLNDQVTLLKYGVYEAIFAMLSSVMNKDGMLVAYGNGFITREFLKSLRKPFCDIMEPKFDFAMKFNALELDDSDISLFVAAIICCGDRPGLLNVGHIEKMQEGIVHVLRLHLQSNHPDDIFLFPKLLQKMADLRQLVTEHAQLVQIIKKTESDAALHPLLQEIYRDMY
human RAR-related Orphan Receptor beta (RORb), RORB (gene 6096), sequence (Q92753 whole entry, looked up, the tested form may be a part): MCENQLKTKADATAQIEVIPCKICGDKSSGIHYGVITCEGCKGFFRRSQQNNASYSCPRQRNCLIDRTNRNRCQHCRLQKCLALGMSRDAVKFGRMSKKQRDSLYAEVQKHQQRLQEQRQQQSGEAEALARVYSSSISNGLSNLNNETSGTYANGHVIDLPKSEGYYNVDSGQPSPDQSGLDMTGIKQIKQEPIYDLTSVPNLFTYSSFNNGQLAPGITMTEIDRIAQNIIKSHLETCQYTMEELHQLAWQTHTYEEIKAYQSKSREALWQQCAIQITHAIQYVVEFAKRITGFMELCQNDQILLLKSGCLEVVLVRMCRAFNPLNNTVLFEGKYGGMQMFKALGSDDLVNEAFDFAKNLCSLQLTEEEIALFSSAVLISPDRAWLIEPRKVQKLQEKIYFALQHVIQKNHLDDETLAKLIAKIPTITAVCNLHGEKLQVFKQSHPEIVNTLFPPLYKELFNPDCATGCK
Retinoic acid receptor alpha (Homo sapiens), sequence (P10276 whole entry, looked up, the tested form may be a part): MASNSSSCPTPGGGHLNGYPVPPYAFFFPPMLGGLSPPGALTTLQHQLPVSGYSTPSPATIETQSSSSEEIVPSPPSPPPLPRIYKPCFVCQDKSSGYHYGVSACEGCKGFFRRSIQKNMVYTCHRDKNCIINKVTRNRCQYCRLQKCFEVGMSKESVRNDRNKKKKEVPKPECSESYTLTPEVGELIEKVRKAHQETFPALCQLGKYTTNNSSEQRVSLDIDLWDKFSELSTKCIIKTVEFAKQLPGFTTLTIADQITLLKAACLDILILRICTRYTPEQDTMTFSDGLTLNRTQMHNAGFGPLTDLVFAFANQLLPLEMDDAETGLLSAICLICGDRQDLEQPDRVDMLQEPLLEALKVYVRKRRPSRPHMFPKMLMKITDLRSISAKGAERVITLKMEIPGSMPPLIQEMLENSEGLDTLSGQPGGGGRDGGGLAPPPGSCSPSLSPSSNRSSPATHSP
human Peroxisome Proliferator-activated Receptor delta (PPARd), PPARD (gene 5467), sequence (Q03181 whole entry, looked up): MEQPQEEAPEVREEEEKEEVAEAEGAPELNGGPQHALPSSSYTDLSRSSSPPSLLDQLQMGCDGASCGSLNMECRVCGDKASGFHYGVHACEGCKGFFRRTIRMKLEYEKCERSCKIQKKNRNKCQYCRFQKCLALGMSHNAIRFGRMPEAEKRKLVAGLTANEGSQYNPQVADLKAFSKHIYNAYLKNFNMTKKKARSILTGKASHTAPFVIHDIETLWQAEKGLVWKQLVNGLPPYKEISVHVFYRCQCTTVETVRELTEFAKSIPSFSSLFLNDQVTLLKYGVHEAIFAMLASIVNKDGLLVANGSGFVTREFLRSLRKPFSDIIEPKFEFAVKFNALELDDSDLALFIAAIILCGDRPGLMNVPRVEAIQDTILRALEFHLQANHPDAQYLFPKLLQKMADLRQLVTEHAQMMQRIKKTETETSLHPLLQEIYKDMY

Oc1ccccc1Cl
active: [5] 52 µM
not listed: [16] | [17] | [18] | [19] | [20]
inactive: all other assays above

O=C(Nc1ccccc1)c1ccccc1I
active: [5] 20.3 µM | [14] 17.8 µM | [15] 10.6 µM
not listed: [7] | [11] | [13] | [18] | [19] | [20]
inactive: all other assays above

Brc1ccc(Oc2ccccc2)cc1
inactive: [1] | [3] | [4] | [7] | [8] | [10] | [12] | [14] | [15]
active: [2] 158 µM | [5] 74 µM | [6] 177 µM

CN(C)C(=O)Nc1ccc(Cl)cc1
not listed: [15] | [17] | [19] | [20]
inactive: all other assays above

O=Cc1ccco1
not listed: [7] | [13] | [14] | [15] | [17] | [18] | [20]
inactive: all other assays above

COC(=O)c1ccccc1N
not listed: [9] | [11] | [14] | [15] | [18] | [19] | [20]
inactive: all other assays above

C[C@]12C=CC3=C4CCC(=O)C=C4CC[C@H]3[C@@H]1CC[C@@H]2O
active: [2] 11.9 µM | [4] 19.8 µM and 70.6 µM and 40.3 µM | [5] 17.5 µM and 11.3 µM | [9] 7.23 µM | [16] 73.6 µM | [15] 26.9 µM
inactive: [1] | [2] | [3] | [4] | [5] | [8] | [10] | [11] | [16] | [12] | [14] | [15] | [17]

N#CC(Br)Br
active: [5] 74.8 µM
not listed: [7] | [11] | [13] | [17] | [18] | [19] | [20]
inactive: all other assays above

CCC(C)c1ccc(O)cc1 (stereo not given)
active: [4] 100 µM | [5] 67.3 µM | [6] 67.9 µM
not listed: [9] | [14] | [16] | [17] | [19] | [20]
inactive: all other assays above

O=C(Oc1ccc(Br)cc1)N1CCN2CCC1CC2
active: [4] 60.9 µM
not listed: [7] | [17] | [19] | [20]
inactive: all other assays above

CC(C)(C)OOC(=O)c1ccccc1
active: [5] 79.5 µM | [7] 136 µM
not listed: [13] | [14] | [15] | [17] | [19] | [20]
inactive: all other assays above

c1ccc(N=Nc2ccccc2)cc1
active: [5] 61.2 µM | [14] 43 µM
not listed: [6] | [9] | [16] | [17] | [18] | [19] | [20]
inactive: all other assays above

CCOC(=O)[C@]1(c2ccccc2)Oc2ccccc2[C@@H]1N
inactive: [18] | [11] | [12] | [20] | [19] | [14]
active: [1] 58.2 µM | [2] 46.4 µM | [3] 24.5 µM | [4] 33 µM | [5] 34.7 µM | [8] 20 µM | [10] 29.6 µM | [13] 30.9 µM | [15] 11 µM

CCCCCCCCOC(=O)c1ccc(C(=O)OCCCCCCCC)c(C(=O)OCCCCCCCC)c1
not listed: [7] | [9] | [15] | [16] | [17] | [18]
inactive: all other assays above

Nc1ccc(Cl)cc1N
active: [5] 5.68 µM | [18] 4.34 µM | [10] 2.15 µM
not listed: [6] | [7] | [9] | [16] | [17]
inactive: all other assays above

CCCCOC(=O)c1ccccc1C(=O)OCc1ccccc1
active: [5] 48.3 µM | [13] 14.4 µM
not listed: [7] | [9] | [14] | [17] | [19] | [20]
inactive: all other assays above
